# Legend:
# Assay in all cases: DAPPL (digital affinity profiling via proximity ligation, sequencing); 10 mM Tris-HCl pH 7.5, 50 mM NaCl, 1 mM DTT, 4% glycerol, room temperature, 30 min; GST-TFs on glutathione beads, 16-mer random dsDNA library, 0.1% formaldehyde crosslink after washing; high values mean tight binding
# Details in all cases: protein: recombinant; tags: N-terminal GST; dsDNA, one strand shown
# FLI1 = biological target: T1, FLI1 (Homo sapiens, UniProt Q01543 1-452)
# T1 sequence: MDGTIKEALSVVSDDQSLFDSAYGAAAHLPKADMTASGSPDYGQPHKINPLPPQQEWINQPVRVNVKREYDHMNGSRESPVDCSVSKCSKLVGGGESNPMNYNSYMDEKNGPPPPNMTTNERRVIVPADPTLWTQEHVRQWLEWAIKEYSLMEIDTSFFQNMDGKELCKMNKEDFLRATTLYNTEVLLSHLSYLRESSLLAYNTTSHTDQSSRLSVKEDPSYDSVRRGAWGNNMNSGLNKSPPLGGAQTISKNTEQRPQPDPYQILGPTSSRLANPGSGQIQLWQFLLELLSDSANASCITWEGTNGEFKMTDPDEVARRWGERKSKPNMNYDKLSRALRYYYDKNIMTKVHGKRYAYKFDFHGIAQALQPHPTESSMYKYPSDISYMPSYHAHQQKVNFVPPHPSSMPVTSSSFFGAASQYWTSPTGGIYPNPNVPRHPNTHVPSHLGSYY
# How it was run: (§1)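 Binding signal is each hexamer's read frequency for a factor divided by its frequency in the tag-only sample. The factors were GST-fused human transcription factors from yeast, captured on glutathione beads, DNA-barcoded and pooled with that sample. Pools were incubated with 200 nmole of a random double-stranded 16-mer DNA library in Tris/NaCl/DTT/glycerol buffer at room temperature for 30 min, then washed, crosslinked with 0.1% formaldehyde, proximity-ligated with BsaI/T4 ligase (1 h, 37 °C), PCR-amplified and sequenced on an Illumina NextSeq500.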
# ELK1 = biological target: T2, ELK1 (Homo sapiens, UniProt P19419 1-428)
# T2 sequence: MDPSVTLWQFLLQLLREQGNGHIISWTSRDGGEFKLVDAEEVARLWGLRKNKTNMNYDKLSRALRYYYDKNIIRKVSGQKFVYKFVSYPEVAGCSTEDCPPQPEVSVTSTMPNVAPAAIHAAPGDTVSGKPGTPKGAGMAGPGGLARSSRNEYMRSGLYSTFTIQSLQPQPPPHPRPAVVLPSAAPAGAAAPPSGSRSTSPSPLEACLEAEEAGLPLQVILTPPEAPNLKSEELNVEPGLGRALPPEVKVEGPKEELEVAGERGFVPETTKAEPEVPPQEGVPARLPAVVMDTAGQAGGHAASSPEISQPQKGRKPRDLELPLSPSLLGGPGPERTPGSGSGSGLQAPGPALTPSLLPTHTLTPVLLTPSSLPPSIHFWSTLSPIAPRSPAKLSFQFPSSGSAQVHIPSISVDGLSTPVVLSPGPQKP
# How it was run: as §1
# GABPA = biological target: T3, GABPA (Homo sapiens, UniProt Q06546 1-454)
# T3 sequence: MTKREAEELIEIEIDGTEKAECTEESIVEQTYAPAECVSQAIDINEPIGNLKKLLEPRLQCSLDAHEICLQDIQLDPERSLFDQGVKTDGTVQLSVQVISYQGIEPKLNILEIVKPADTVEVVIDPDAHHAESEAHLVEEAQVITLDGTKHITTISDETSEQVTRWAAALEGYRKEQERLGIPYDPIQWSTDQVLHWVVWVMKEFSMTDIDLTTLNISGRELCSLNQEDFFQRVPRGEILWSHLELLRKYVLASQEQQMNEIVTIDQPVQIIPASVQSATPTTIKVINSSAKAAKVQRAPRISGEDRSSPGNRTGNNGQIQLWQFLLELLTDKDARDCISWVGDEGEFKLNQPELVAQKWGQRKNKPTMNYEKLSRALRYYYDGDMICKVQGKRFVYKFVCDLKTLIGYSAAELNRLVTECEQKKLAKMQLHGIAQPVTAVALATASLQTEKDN
# How it was run: as §1
# ERG = biological target: T4, ERG (Homo sapiens, UniProt P11308 1-479)
# T4 sequence: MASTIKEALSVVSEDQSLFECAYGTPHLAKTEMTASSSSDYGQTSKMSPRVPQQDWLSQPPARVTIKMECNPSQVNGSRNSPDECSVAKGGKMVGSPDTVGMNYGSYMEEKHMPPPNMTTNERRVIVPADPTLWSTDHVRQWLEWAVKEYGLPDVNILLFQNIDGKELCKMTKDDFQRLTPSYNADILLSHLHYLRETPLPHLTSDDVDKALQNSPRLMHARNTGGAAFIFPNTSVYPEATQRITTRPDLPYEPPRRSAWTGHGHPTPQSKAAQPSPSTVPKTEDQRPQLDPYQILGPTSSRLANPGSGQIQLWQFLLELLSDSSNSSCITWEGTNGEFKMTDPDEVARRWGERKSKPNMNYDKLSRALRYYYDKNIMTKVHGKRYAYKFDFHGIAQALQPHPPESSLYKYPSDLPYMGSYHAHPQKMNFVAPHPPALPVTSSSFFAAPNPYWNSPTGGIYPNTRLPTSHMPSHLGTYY
# How it was run: as §1
# ELF1 = ELF1 (Homo sapiens, UniProt P32519 1-619)
# Chain of ELF1 (P32519 whole entry): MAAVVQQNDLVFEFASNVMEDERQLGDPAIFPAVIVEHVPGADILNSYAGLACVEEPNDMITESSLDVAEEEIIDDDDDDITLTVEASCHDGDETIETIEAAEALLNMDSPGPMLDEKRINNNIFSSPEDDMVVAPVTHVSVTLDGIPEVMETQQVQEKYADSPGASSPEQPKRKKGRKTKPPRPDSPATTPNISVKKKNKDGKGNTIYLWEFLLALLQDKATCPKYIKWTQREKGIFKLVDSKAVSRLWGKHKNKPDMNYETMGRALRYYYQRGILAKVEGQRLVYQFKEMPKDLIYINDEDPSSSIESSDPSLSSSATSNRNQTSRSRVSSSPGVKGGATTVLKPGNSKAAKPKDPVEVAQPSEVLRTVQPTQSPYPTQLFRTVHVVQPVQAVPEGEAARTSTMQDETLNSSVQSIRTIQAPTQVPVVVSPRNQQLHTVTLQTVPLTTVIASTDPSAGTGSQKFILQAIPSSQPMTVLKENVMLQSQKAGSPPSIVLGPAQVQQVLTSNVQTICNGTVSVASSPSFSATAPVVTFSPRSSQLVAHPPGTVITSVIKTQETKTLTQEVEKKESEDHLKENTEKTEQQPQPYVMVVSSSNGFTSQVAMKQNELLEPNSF
# How it was run: as §1
# EHF = biological target: T5, EHF (Homo sapiens, UniProt Q9NZC4 1-300)
# T5 sequence: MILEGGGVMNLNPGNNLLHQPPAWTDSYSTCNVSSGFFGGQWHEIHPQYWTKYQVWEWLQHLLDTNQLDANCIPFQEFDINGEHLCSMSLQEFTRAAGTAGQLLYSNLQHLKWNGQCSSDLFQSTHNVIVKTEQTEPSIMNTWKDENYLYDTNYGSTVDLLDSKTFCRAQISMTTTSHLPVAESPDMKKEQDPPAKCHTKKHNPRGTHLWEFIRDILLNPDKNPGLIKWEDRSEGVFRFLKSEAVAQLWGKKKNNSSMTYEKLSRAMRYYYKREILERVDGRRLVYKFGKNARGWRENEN
# How it was run: as §1
# SPI1 = SPI1 (Homo sapiens, UniProt P17947 1-270)
# How it was run: as §1
# SPIB = SPIB (Homo sapiens, UniProt Q01892 1-262)
# Chain of SPIB (Q01892 whole entry): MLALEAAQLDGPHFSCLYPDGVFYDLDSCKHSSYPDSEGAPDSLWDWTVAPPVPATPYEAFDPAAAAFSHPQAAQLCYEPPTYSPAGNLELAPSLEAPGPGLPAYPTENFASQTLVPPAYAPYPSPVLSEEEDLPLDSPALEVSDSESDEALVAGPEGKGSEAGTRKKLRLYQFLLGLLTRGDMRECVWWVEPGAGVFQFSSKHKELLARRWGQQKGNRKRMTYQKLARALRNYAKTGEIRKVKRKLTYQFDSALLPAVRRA
# How it was run: as §1
# ELK3 = biological target: T6, ELK3 (Homo sapiens, UniProt P41970 1-407)
# T6 sequence: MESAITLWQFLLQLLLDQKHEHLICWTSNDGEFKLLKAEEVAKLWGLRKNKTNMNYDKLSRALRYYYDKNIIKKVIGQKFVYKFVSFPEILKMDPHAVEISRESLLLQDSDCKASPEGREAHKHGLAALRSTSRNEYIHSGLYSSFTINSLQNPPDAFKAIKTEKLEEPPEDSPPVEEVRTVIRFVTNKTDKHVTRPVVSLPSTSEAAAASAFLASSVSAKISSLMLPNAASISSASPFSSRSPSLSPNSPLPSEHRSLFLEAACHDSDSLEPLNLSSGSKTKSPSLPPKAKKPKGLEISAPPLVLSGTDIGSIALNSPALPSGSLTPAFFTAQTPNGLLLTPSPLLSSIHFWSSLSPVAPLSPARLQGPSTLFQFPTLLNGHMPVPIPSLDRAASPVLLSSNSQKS
# How it was run: as §1
Sequence,binding signal (FLI1),binding signal (ELK1),binding signal (GABPA),binding signal (ERG),binding signal (ELF1),binding signal (EHF),binding signal (SPI1),binding signal (SPIB),binding signal (ELK3)
TTTTCC,"1.9 fold enrichment (6-mer frequency, TF over GST control)","1.68 fold enrichment (6-mer frequency, TF over GST control)","1.71 fold enrichment (6-mer frequency, TF over GST control)","1.76 fold enrichment (6-mer frequency, TF over GST control)","1.6 fold enrichment (6-mer frequency, TF over GST control)","1.76 fold enrichment (6-mer frequency, TF over GST control)","1.75 fold enrichment (6-mer frequency, TF over GST control)","1.79 fold enrichment (6-mer frequency, TF over GST control)","1.82 fold enrichment (6-mer frequency, TF over GST control)"
CTTTTT,"1.22 fold enrichment (6-mer frequency, TF over GST control)","1.16 fold enrichment (6-mer frequency, TF over GST control)","1.32 fold enrichment (6-mer frequency, TF over GST control)","1.25 fold enrichment (6-mer frequency, TF over GST control)","1.31 fold enrichment (6-mer frequency, TF over GST control)","1.17 fold enrichment (6-mer frequency, TF over GST control)","1.88 fold enrichment (6-mer frequency, TF over GST control)","1.41 fold enrichment (6-mer frequency, TF over GST control)","1.37 fold enrichment (6-mer frequency, TF over GST control)"
TATAAA,"1.17 fold enrichment (6-mer frequency, TF over GST control)","1.29 fold enrichment (6-mer frequency, TF over GST control)","1.21 fold enrichment (6-mer frequency, TF over GST control)","1.18 fold enrichment (6-mer frequency, TF over GST control)","1.21 fold enrichment (6-mer frequency, TF over GST control)","1.28 fold enrichment (6-mer frequency, TF over GST control)","1.26 fold enrichment (6-mer frequency, TF over GST control)","1.3 fold enrichment (6-mer frequency, TF over GST control)","1.26 fold enrichment (6-mer frequency, TF over GST control)"
ATCATC,"1.17 fold enrichment (6-mer frequency, TF over GST control)","1.2 fold enrichment (6-mer frequency, TF over GST control)","1.19 fold enrichment (6-mer frequency, TF over GST control)","1.17 fold enrichment (6-mer frequency, TF over GST control)","1.25 fold enrichment (6-mer frequency, TF over GST control)","1.25 fold enrichment (6-mer frequency, TF over GST control)","1.14 fold enrichment (6-mer frequency, TF over GST control)","1.19 fold enrichment (6-mer frequency, TF over GST control)","1.08 fold enrichment (6-mer frequency, TF over GST control)"
CCTGCT,"1.46 fold enrichment (6-mer frequency, TF over GST control)","1.72 fold enrichment (6-mer frequency, TF over GST control)","1.46 fold enrichment (6-mer frequency, TF over GST control)","1.65 fold enrichment (6-mer frequency, TF over GST control)","1.61 fold enrichment (6-mer frequency, TF over GST control)","1.61 fold enrichment (6-mer frequency, TF over GST control)","1.78 fold enrichment (6-mer frequency, TF over GST control)","1.59 fold enrichment (6-mer frequency, TF over GST control)","1.61 fold enrichment (6-mer frequency, TF over GST control)"
ACGTCT,"1.13 fold enrichment (6-mer frequency, TF over GST control)","1.2 fold enrichment (6-mer frequency, TF over GST control)","1.14 fold enrichment (6-mer frequency, TF over GST control)","1.22 fold enrichment (6-mer frequency, TF over GST control)","1.17 fold enrichment (6-mer frequency, TF over GST control)","1.13 fold enrichment (6-mer frequency, TF over GST control)","1.15 fold enrichment (6-mer frequency, TF over GST control)","1.35 fold enrichment (6-mer frequency, TF over GST control)","1.18 fold enrichment (6-mer frequency, TF over GST control)"
AATCTC,"1.26 fold enrichment (6-mer frequency, TF over GST control)","1.21 fold enrichment (6-mer frequency, TF over GST control)","1.28 fold enrichment (6-mer frequency, TF over GST control)","1.19 fold enrichment (6-mer frequency, TF over GST control)","1.16 fold enrichment (6-mer frequency, TF over GST control)","1.27 fold enrichment (6-mer frequency, TF over GST control)","1.16 fold enrichment (6-mer frequency, TF over GST control)","1.2 fold enrichment (6-mer frequency, TF over GST control)","1.15 fold enrichment (6-mer frequency, TF over GST control)"

# Reference: publication PMC7862700, “An all-to-all approach to the identification of sequence-specific readers for epigenetic DNA modifications on cytosine”
